Screens as filed in PubChem BioAssay.
This is one part of a sample in which hits are shown more often than they occur.
CXXC DNA block = inhibitors of human MLL CXXC domain-DNA interaction | Q03164 | MLL-CXXC / FITC-HOXA9 DNA fluorescence polarization | Potency, µM (titrated, usually from 115 µM), inactives show top-dose activity change, negative = inhibition, most hits filed as inhibitors | actives 0.037% (n = 290,000) | AID 2662; active = well fitted inhibition curve with a large enough effect in the polarisation, with a control signal flat, not every such curve was filed as active; inconclusive = small, poorly fitted or top-dose-only effect, or effect the other way, or a change in a side signal; inactive = no such curve, though single readings can be large or run the other way; the % refers to the polarisation; note: potency is the fitted concentration of half-maximal effect
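Purified MLL-CXXC (added from a 7 uM solution) was preincubated 5 min at ambient with pinned compounds in 50 mM Tris-HCl pH 7.5, 50 mM NaCl, 1 mM DTT, 0.05% BSA. Fluorescein-labeled HOX-A9 DNA (50 nM solution) followed, 30 min, then polarization read.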
ERG-DNA inh = blocks human ERG Ets domain binding to DNA; fluorescence polarization, His-ERG Ets domain / labelled DNA; Potency, µM (highest dose often 76.9 µM), inactives show at the top dose FP activity, negative = inhibition, usual class: inhibitors; actives 0.028% (n = 370,000); AID 624246; active = well fitted inhibition curve with a large enough effect in the polarisation, with a control signal flat; inconclusive = small, poorly fitted or top-dose-only effect, or effect the other way, or a change in a side signal; inactive = no such curve, though single readings can be large or run the other way; the % refers to the polarisation;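 note: polarization taken with two DNA probes labelled with fluorescein and Texas red; potency is the fitted concentration of half-maximal effect; % of control where 0% means no effect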
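His-tagged ERG Ets domain (1 uM in the protein solution; 300mM KCl, 50mM Tris-HCl, 1mM EDTA, 1mM DTT, pH 7.5) received compound, then a probe mix of 5 nM fluorescein-DNA and 100nM Texas-615-DNA. Fluorescence polarization was read for both dyes.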
Mm-Cpn inhibitor = M. maripaludis TRiC chaperonin inhibition | actives 0.031% (n = 330,000) | purified Mm-Cpn ATPase, ADP Transcreener TR-FRET | AID 504842 | Potency, µM (top dose mostly 76.9 µM), for the others: top-dose activity, negative = inhibition, hits mostly inhibitors; note: potency is the fitted concentration of half-maximal effect; % is set by controls: 0 for no effect and ±100 for the full control effect; nearly all actives have a fitted effect of over 80% in size
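Purified archaeal Mm-CPN (25nM final) preincubated 10 min at 37degC with compound, then 10uM ATP for 30 min at 37degC; ADP measured by HTRF Transcreener TR-FRET; buffer 30 mM TRIS pH 7.4, 100mM KCl, 5mM MgCl2, 1mM DTT.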
Menin MLL FP TR = inhibitors of human menin-MLL interaction, mutant MLL peptide. actives 0.23% (n = 270,000). Menin + Texas Red MLL mutant peptide, fluorescence polarization. O00255. AID 1768. Potency, µM (highest dose often 61.6 µM), for the others: at the highest dose FP activity change, negative = inhibition, actives largely listed as inhibitors; active = well fitted inhibition curve with a large enough effect in the polarisation, with a control signal flat, not every such curve was filed as active; inconclusive = small, poorly fitted or top-dose-only effect, or effect the other way, or a change in a side signal; inactive = no such curve, though single readings can be large or run the other way; the % refers to the polarisation; note: potency is the fitted concentration of half-maximal effect; % of control where 0% means no effect
Target sequence (O00255 whole entry, looked up): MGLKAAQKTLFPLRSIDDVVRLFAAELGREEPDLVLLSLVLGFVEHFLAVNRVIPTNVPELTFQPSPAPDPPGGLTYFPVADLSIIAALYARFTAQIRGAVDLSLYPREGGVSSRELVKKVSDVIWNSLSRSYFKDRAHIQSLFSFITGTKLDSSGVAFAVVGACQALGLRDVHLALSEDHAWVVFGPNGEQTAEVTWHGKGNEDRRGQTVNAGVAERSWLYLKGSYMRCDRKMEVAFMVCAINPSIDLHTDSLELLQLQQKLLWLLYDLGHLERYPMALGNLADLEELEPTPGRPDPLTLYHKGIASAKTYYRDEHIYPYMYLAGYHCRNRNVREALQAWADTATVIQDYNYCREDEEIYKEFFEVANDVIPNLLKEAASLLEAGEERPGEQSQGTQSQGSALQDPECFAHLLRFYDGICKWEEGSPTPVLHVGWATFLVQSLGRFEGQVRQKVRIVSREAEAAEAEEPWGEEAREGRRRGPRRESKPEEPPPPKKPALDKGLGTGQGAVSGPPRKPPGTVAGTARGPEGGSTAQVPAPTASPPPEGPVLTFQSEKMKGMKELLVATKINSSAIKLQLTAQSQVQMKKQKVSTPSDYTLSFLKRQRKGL
Menin MLL FP FL = displaces fluorescein MLL peptide from human menin; AID 1766; 290,000 tested, under 10 active; Fluorescence polarization, fluorescein-MLL peptide displacement from menin; FP activity change, % at 61.4 µM; active = well fitted curve in the direction sought with a large enough effect in the polarisation, not every such curve was filed as active; inconclusive = small, poorly fitted or top-dose-only effect, or effect the other way, or a change in a side signal; inactive = no such curve, though single readings can be large or run the other way; the % refers to the polarisation; note: % of control where 0% means no effect
MLL CXXC FP-Fl = inhibitors of human MLL CXXC domain-DNA interaction; shares compounds with CXXC DNA block; MLL CXXC-DNA binding, fluorescein FP; Potency, µM (series often up to 345 µM), for the others: at the highest dose activity change, negative = inhibition, most hits filed as inhibitors; actives 70% (n = 200); note: potency is the fitted concentration of half-maximal effect; nearly all actives have a fitted effect of over 80% in size
MLL CXXC TxRed = disrupts human MLL CXXC domain binding to DNA, Texas Red; shares compounds with CXXC DNA block; actives 40% (n = 200); MLL CXXC-DNA binding, Texas Red fluorescence polarization; Potency, µM (series often up to 345 µM), without a hit: at the top dose activity change, negative = inhibition, most hits filed as inhibitors; AID 624161; note: potency is the fitted concentration of half-maximal effect; % is set by controls: 0 for no effect and ±100 for the full control effect; nearly all actives have a fitted effect of over 75% in size
MLL CXXC TRF = inhibitors of human MLL CXXC domain-DNA interaction, HTRF format | shares compounds with CXXC DNA block | Potency, µM (highest dose often 172 µM), for the others: at the top dose activity change, negative = inhibition, usual class: inhibitors | MLL CXXC-DNA binding, HTRF, biochemical | actives 30% (n = 210); note: % is set by controls: 0 for no effect and ±100 for the full control effect; nearly all actives have a fitted effect of over 80% in size
* hit, by the source's call; [ ] = remark or other dose. Unless noted, calls come from the whole dose curve; as a rule, active = well fitted curve in the direction sought with a large enough effect; inconclusive = small, poorly fitted or top-dose-only effect, or another doubt; inactive = no such curve, though single readings can be large; an effect the other way counts as inactive or inconclusive.

What do the screens show for `O=C1OC(/C(=C\Nc2ccc(F)cc2F)[N+](=O)[O-])c2ccccc21` (stereo not drawn)?
CXXC DNA block: inconclusive; ERG-DNA inh: -1.3%; Mm-Cpn inhibitor: 1.8%; Menin MLL FP TR: -6.0%; Menin MLL FP FL: 0.9; MLL CXXC FP-Fl: 6.0%; MLL CXXC TxRed: 126µM*; MLL CXXC TRF: -3.0%

Results for CC(C)COP(=O)(c1ccc(N(C)C)cc1)C(O)c1ccc(N(C)C)cc1 (stereo not drawn) ?
CXXC DNA block: 11.8%; ERG-DNA inh: 6.3%; Mm-Cpn inhibitor: -1.6%; Menin MLL FP TR: inconclusive; Menin MLL FP FL: 2.2

What do the screens show for `Nc1nc2c(s1)CCc1c-2cnn1-c1ccccc1`?
CXXC DNA block: 31.6µM*; ERG-DNA inh: 18.3%; Mm-Cpn inhibitor: -4.9%; Menin MLL FP TR: -18.0%; Menin MLL FP FL: -0.8; MLL CXXC FP-Fl: inconclusive; MLL CXXC TxRed: inconclusive; MLL CXXC TRF: 30.6µM*

How did CC(=O)c1c(O)cc(O)cc1CC(=O)O do in these assays?
CXXC DNA block: inconclusive; ERG-DNA inh: 0.9%; MLL CXXC FP-Fl: 142µM*; MLL CXXC TxRed: -0.4%; MLL CXXC TRF: 2.3%

How did CCOC(=O)c1c(NC(=S)NC)sc2c1CC(C)(C)SC2 do in these assays?
CXXC DNA block: 2.1%; ERG-DNA inh: 5.0%; Mm-Cpn inhibitor: -6.5%; Menin MLL FP TR: -4.0%; Menin MLL FP FL: 16.6

How did COc1cc(NS(=O)(=O)c2ccc([N+](=O)[O-])cc2)c2ncccc2c1 do in these assays?
Menin MLL FP TR: inconclusive; Menin MLL FP FL: -1.9

What do the screens show for `CCc1nnc(NC(=O)CSc2nnc(-c3ccc(NS(=O)(=O)c4ccccc4)cc3)o2)s1`?
CXXC DNA block: inconclusive; ERG-DNA inh: 2.6%; Mm-Cpn inhibitor: 0.0%; Menin MLL FP TR: 6.1%; Menin MLL FP FL: 2.2; MLL CXXC FP-Fl: inconclusive; MLL CXXC TxRed: 8.5%; MLL CXXC TRF: -10.7%

What do the screens show for `CCN(CC)c1ccc(N=Cc2ccc(N(CC)CC)cc2O)cc1`?
CXXC DNA block: inconclusive; ERG-DNA inh: 6.5%; Mm-Cpn inhibitor: -10.0%; Menin MLL FP TR: inconclusive; Menin MLL FP FL: inconclusive

How did COc1cc(OC)cc(-c2nnc3n2N=C(c2ccc(OC)cc2OC)CS3)c1 do in these assays?
Menin MLL FP TR: 15.6%; Menin MLL FP FL: -4.2

What do the screens show for `COc1cccc(C(=O)CC2c3c(c(Br)c4c(c3OC)OCO4)CCN2C)c1` (stereo not drawn)?
Menin MLL FP TR: -22.4%; Menin MLL FP FL: 1.7

What do the screens show for `OC[C@H]1OC(O)[C@H](O)[C@@H](O)[C@@H]1O` (stereo partly drawn)?
Menin MLL FP TR: -6.1%; Menin MLL FP FL: -9.6

What do the screens show for `Cc1ccc(Sc2ccc(/C=C3/C(=O)NN(c4ccccc4)C3=O)o2)cc1`?
CXXC DNA block: inconclusive; ERG-DNA inh: 15.2%; Mm-Cpn inhibitor: -0.8%; Menin MLL FP FL: 18.0; MLL CXXC FP-Fl: 7.97µM*; MLL CXXC TxRed: 32.5%; MLL CXXC TRF: -0.8%

What do the screens show for `Cc1ccc(NCc2ccccc2O)cc1`?
CXXC DNA block: -8.5%; ERG-DNA inh: -9.4%; Mm-Cpn inhibitor: 0.3%; Menin MLL FP TR: 11.5%; Menin MLL FP FL: -0.4

What do the screens show for `O=c1ccc2[n+]([O-])c3ccc(O)cc3oc-2c1`?
CXXC DNA block: 35.5µM*; ERG-DNA inh: inconclusive; Mm-Cpn inhibitor: inconclusive; Menin MLL FP FL: inconclusive; MLL CXXC FP-Fl: inconclusive; MLL CXXC TxRed: 2.25µM*; MLL CXXC TRF: inconclusive

How did CCc1ccc(S(=O)(=O)/N=C2\C=C(Nc3ccc(C(=O)O)cc3)C(=O)c3ccccc32)cc1 do in these assays?
CXXC DNA block: 12.6µM*; ERG-DNA inh: -7.1%; Mm-Cpn inhibitor: -3.5%; Menin MLL FP TR: inconclusive; Menin MLL FP FL: -13.2; MLL CXXC FP-Fl: 40µM*; MLL CXXC TxRed: inconclusive; MLL CXXC TRF: 157.7%

Results for COC(=O)c1ccc2c(c1)SC1=C(CCCC1=O)N2 ?
CXXC DNA block: 28.2µM*; ERG-DNA inh: inconclusive; Mm-Cpn inhibitor: -6.6%; Menin MLL FP TR: inconclusive; Menin MLL FP FL: inconclusive; MLL CXXC FP-Fl: 100µM*; MLL CXXC TxRed: 142µM*; MLL CXXC TRF: 171.0%

How did COC(=O)c1ccccc1NC1=C/C(=N\S(=O)(=O)c2ccc(C(=O)O)cc2)c2ccccc2C1=O do in these assays?
CXXC DNA block: 15.8µM*; ERG-DNA inh: 30.1%; Mm-Cpn inhibitor: -7.2%; MLL CXXC FP-Fl: 5.03µM*; MLL CXXC TxRed: 142µM*; MLL CXXC TRF: -72.3%

How did COc1ccc(/C=C2/SC(=S)N(CCC(=O)O)C2=O)cc1 do in these assays?
CXXC DNA block: -29.1%; ERG-DNA inh: 5.5%; Mm-Cpn inhibitor: 0.4%; Menin MLL FP TR: 14.3%; Menin MLL FP FL: 4.6

What do the screens show for `COC(=O)NC(/C(C(=O)OC)=C(\C)NCc1ccccc1)c1ccc2ccccc2c1` (stereo not drawn)?
Menin MLL FP TR: -3.6%[11.7 µM]; Menin MLL FP FL: 7.3[11.7 µM]

Results for CC(=O)Nc1cccc(NC(=O)Cc2nc(-c3ccccc3)sc2-c2ccc(C)cc2)c1 ?
CXXC DNA block: -2.9%; ERG-DNA inh: 8.1%; Mm-Cpn inhibitor: inconclusive; Menin MLL FP TR: inconclusive; Menin MLL FP FL: 2.8

Results for Nc1c(N=Nc2ccc(-c3ccc(N=Nc4cc(S(=O)(=O)O)c5ccccc5c4N)cc3)cc2)cc(S(=O)(=O)O)c2ccccc12 ?
CXXC DNA block: 35.5µM*; Menin MLL FP TR: inconclusive; Menin MLL FP FL: inconclusive; MLL CXXC FP-Fl: 22.5µM*; MLL CXXC TxRed: 25.2µM*; MLL CXXC TRF: 9.68µM*

How did CNC(=O)[C@H]1O[C@@H](n2cnc3c(N)ncnc32)[C@H](O)[C@H]1O do in these assays?
CXXC DNA block: 20.8%; Menin MLL FP TR: -5.8%; Menin MLL FP FL: -0.1

Results for O=C(O)CCN1C(=O)/C(=C\c2ccncc2)SC1=S ?
CXXC DNA block: 35.5µM*; ERG-DNA inh: 52.0%; Mm-Cpn inhibitor: -1.2%; Menin MLL FP TR: 28.1%; Menin MLL FP FL: 2.2; MLL CXXC TRF: 12.4%

How did CN1C(=O)N(C)C2=NNC=NC2(O)C1=O (stereo not drawn) do in these assays?
Menin MLL FP TR: inconclusive; Menin MLL FP FL: -7.1
